dFosB act: enhances mouse delta FosB homodimer DNA binding; P13346; purified delta FosB, TAMRA-CDK5 oligo fluorescence polarization; percent of positive-control signal above neutral wells; activation, % at 25 µM; 0.99% of 340,000 active; AID 493131;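 active = mean activation above about 17%, with every replicate also reaching it, limit read from the data, passing the limit was not always enough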
CR mimetic SO: yeast age-related superoxide inhibition as caloric restriction mimetic | AID 2690 | 0.18% of 330,000 active | S. cerevisiae aged cells, superoxide DHE fluorescence; stronger effect = lower value | superoxide response (% of plate mean), % at 10 µM;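 active = superoxide response under a set limit, about three screen SD below normal, cut at about 65% in these data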;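 also: yeast aged for seven days with compound at 30 °C before DHE staining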
NALP1 yeast inh: NALP1 inhibition | S. cerevisiae NALP1/ASC/caspase-1 growth, X-gal OD620, 72 h | AID 2071 | inhibition, % at 10 µM | 0.61% of 280,000 active; in the data active = inhibition mostly above about 24%, no sharp cut-off; inactive = mostly below about 32%
GRIN3A LBD mod: modulates the human NR3A ligand-binding domain. NR3A LBD differential scanning fluorimetry, Tm shift; 0% = protein alone, 100% = glycine-bound protein. Tm shift relative to glycine control, % at 25 µM. 2.5% of 340,000 active. AID 1259313;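 active = melting temperature shift of at least 10% of the positive control shift, at one fixed dose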
UBC13 inh: blocks human UBC13 polyubiquitin chain formation | 0.47% of 330,000 active | P61088 | TR-FRET | inhibition, % at 20 µM; in the data active = inhibition above about 45%, passing the limit was not always enough
Target sequence (P61088 whole entry, looked up): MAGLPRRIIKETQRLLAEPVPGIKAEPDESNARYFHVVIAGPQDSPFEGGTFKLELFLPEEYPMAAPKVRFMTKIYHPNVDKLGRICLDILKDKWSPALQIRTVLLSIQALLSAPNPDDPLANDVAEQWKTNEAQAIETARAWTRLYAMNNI
Casp3 counter: counter-screen for UBC13 inhibitors: human caspase-3 inhibition; shares compounds with UBC13 inh; Recombinant caspase-3, Caspase-Glo 3/7 luminescence, 60 min; inhibition, % at 20 µM; 4% of 1,400 active; AID 488856;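 active = mean inhibition across replicates above about 26%, limit read from the data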
Target sequence (P42574 whole entry, looked up): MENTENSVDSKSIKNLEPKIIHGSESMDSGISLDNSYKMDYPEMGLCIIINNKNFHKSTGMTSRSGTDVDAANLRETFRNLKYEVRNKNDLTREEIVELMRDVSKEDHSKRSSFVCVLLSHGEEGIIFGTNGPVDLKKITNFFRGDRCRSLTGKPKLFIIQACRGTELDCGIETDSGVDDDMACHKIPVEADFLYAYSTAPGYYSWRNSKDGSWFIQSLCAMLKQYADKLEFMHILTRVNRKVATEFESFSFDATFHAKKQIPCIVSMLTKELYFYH
UBC13 conf: human UBC13 polyubiquitin inhibition, confirmed; shares compounds with UBC13 inh; UBC13 polyubiquitination, TR-FRET, biochemical; inhibition, % at 10 µM; 68% of 1,400 active; AID 488859; in the data active = inhibition above about 45%
Of the large screens only hits and unclear results are named; the others gave an inactive call (follow-up assays come after a bar, where shown). Shown are actives, neighbours in structure and some others; about 4.3% of the full set was active somewhere.

C/C(=N\Nc1ccc(S(=O)(=O)Nc2ccccc2)cc1[N+](=O)[O-])c1ccncc1	none (no result: dFosB act, GRIN3A LBD mod)
Cc1ccc(NC(=O)CSc2nc3ccccc3c(=O)n2CCCC(=O)NCCCN2CCOCC2)cc1C	UBC13 inh 47.9 | Casp3 counter inactive | UBC13 conf 54.9
Cc1ccc(S(=O)(=O)NC(=O)Nc2ccc(F)c(F)c2)cc1	none
O=C(Nc1ccc(C2=NCCN2)cc1)c1ccc(C(=O)Nc2ccc(C3=NCCN3)cc2)c([N+](=O)[O-])c1	dFosB act inconclusive, NALP1 yeast inh 35, UBC13 inh 107 | Casp3 counter inactive | UBC13 conf 123
O=C(N=c1ccn(-c2nc3ccccc3nc2NS(=O)(=O)c2ccccc2)cc1)c1ccccc1Cl	none
C#CCOCCOCCOCCNc1nc(N2CCN(C(=O)CCCCCCCCCCNC(=O)[C@@H](CCC(=O)O)n3cc(CCCCCN)nn3)CC2)nc(N2CCN(C(=O)CCCCCCCCCCNC(=O)[C@H](CCCCN)n3cc(C[C@@H](C)CC)nn3)CC2)n1	UBC13 inh 120 (no result: NALP1 yeast inh) | Casp3 counter inactive | UBC13 conf 124
Cc1ccc(NC2=CC(=O)CC(c3ccccc3)C2)cc1 (configuration not stated)	UBC13 inh 45.0 | Casp3 counter inactive | UBC13 conf inactive
O=C(N/N=C/c1ccc(COc2ccc(Br)cc2)o1)c1ccc2c(c1)OCO2	none (no result: CR mimetic SO)
Cc1[nH]c2ccccc2c1/C=N/NC(=O)c1cccc([N+](=O)[O-])c1	none
O=C1c2cccc3cccc(c23)C(=O)N1Nc1ccccc1	UBC13 inh 52 | Casp3 counter inactive | UBC13 conf inactive
CCOc1ccc(-n2ccc(=O)c(C(=O)O)n2)cc1	none
COc1ccccc1NS(=O)(=O)c1cc(NC(=O)C2CCC2)ccc1N1CCCCC1	none
Clc1cccc(N2CCN(Cc3ccc(Br)o3)CC2)c1	none
COc1cccc(CNC(=O)CCCSc2ccccc2)c1	none
CSc1sc(-c2nnc(SCC(=O)Nc3ccccc3)n2C)c2c1C=CCC2	UBC13 inh 53.6 (no result: dFosB act) | Casp3 counter inactive | UBC13 conf inconclusive
CN1CCN(CC(=O)N2CCn3c4c(c5cc(C6CCCCC6)ccc53)CCCC42)CC1 (configuration not stated)	UBC13 inh 89.5 | Casp3 counter inactive | UBC13 conf 103.0
COc1cccc(OCC(O)CN2CCN(CCN3C(=O)c4cccc5cccc(c45)C3=O)CC2)c1 (configuration not stated)	dFosB act inconclusive, UBC13 inh 61.2 | Casp3 counter inactive | UBC13 conf 62.9
Cc1ccc(NC(=O)CSc2ncnc3ccccc23)cc1S(=O)(=O)N1CCOCC1	UBC13 inh 50.7 | Casp3 counter inactive | UBC13 conf inactive
Cc1ccc(Nc2cc(C)nc(NCc3ccccc3)n2)cc1	dFosB act inconclusive, NALP1 yeast inh 51.4, UBC13 inh 55.6 | Casp3 counter inactive | UBC13 conf 82.6
COc1ccc(OCCSc2ncc(CO)n2C)cc1	none
O=C(NCCN1CCN(c2ccccc2)CC1)c1ccc2c(c1)[nH]c(=S)n1c3ccccc3nc21	UBC13 inh 47 | Casp3 counter inactive | UBC13 conf inconclusive
CCOc1ccccc1NC(=O)COc1cccnc1[N+](=O)[O-]	UBC13 inh 51 (no result: NALP1 yeast inh) | Casp3 counter inactive | UBC13 conf inactive
CN(CC(=O)Nc1ccc(F)cc1)C(=O)COc1ccc(C(=O)c2ccccc2)cc1	none
CCCCOc1ccc(C(=O)NN2CCOCC2)cc1	none (no result: NALP1 yeast inh)
CCCCCCCCCCCCCCCC[n+]1ccc(/C=N/O)cc1	dFosB act 37.5, NALP1 yeast inh 50.1, GRIN3A LBD mod 24.6, UBC13 inh 91.3 | Casp3 counter inactive | UBC13 conf 87.9
COc1cc(NC(=S)NCCN2CCOCC2)cc(OC)c1OC	UBC13 inh 61 | Casp3 counter inactive | UBC13 conf inactive
O=C(CSc1ccccc1)Nc1ccc(N2CCOCC2)c(F)c1	none
c1ccc(CNc2ncnc3ccccc23)cc1	none
CCCCCc1cc(=O)oc2c(C(CCN3CCCCC3)c3ccc(OC)cc3)c(OC)cc(OC)c12 (configuration not stated)	UBC13 inh 83.8 | Casp3 counter inactive | UBC13 conf 62.8
N#Cc1ccc(Nc2nc(-c3ccc(O)cc3O)cs2)cc1C(F)(F)F	GRIN3A LBD mod 22.7, UBC13 inh 67.7 (no result: NALP1 yeast inh) | Casp3 counter inactive | UBC13 conf 55.4

Compound activity as filed in PubChem.
